Assay [1] in a line: qHTS Assay for Identifying Gametocytocidal Compounds (AID 743244).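 Also: actives lower the fluorescent signal which means gametocytes are killed.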 The settings on record: P. falciparum 3D7 stage III-V gametocytes, alamarBlue, 72 h; max response: active compounds read low. The essentials: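 Stage III–V gametocytes of P. falciparum 3D7 were seeded at 20,000 cells/well onto pre-dispensed compounds. After 72 h, 37 °C, 5% CO2, alamarBlue was added for another 24 h.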
(In qHTS, concentration-response curves come from the screen itself.)

The nature of assay [2]: qHTS assay for measurement of the activity of small molecule inhibitors on Zika virus induced Caspase-3 activity in human iPSC derived neural progenitor cells (hNPCs) (AID 1224857). Also: nearly all actives have a fitted effect of over 65% in size. The settings on record: hNPCs ZIKV-induced caspase-3/7, Caspase-Glo luminescence, 6 h; series mostly up to 45.7 µM. The essentials: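 Values are percent inhibition of virus-induced caspase-3/7 signal, scaled between uninfected cells and ZIKV-infected cells. Infection used 2 FFU/cell for 6 h after 1 h compound exposure.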

Several values for one entry are separate records, joined by “and”; a condition that tells them apart may be missing. Equal entries are not always repeated. Records with an inconclusive call do not appear. A call without a number means that no potency is given here. Unmarked numbers belong to inactive results. Activity calls are given as the source filed them. Calls follow the shape of the dose curve; as a rule, active = well fitted curve in the direction sought with a large enough effect; inconclusive = small, poorly fitted or top-dose-only effect, or another doubt; inactive = no such curve, though single readings can be large; an effect the other way counts as inactive or inconclusive.

With `CC(=O)O[C@]1(C(C)=O)CC[C@H]2[C@@H]3C=C(C)C4=CC(=O)CC[C@]4(C)[C@H]3CC[C@@]21C`, the max response in assay [1] is 3.72%. Besides, in assay [2], the Potency entry is “inactive”.
The matching figures for `CCN(CC)CCOC(=O)C(Cc1cccc2ccccc12)CC1CCCO1` (stereo unspecified): 7.43% and “inactive”.
In the same order, the values of `NC(=O)n1c(O)c(C(=O)c2cccs2)c2cc(Cl)ccc21` are -6.13% and “inactive”.
In the same order, the values of `C[N+]12CCC(CC1)C(OC(=O)C(O)(c1ccccc1)c1ccccc1)C2` (stereo unspecified) are -5.86% and “inactive”.
Turning to `O=c1[nH]c(=O)n([C@H]2C[C@H](O)[C@@H](CO)O2)cc1F`, the max response in assay [1] was 4.58%. Moreover, the Potency result in assay [2] was “inactive”.
The matching figures for `CCCCN=C(N)N=C(N)N`: 0.948% and “inactive”.
`CC(C)=CCOc1ccc(/C=C/C(=O)c2ccc(OCC=C(C)C)cc2OCC(=O)O)cc1`: in assay [1], the max response is 2.6%. The Potency entry in assay [2] is “inactive”.
In the same order, the values of `C[C@@H](O)[C@H]1C(=O)N2C(C(=O)O)=C([C@H]3CCCO3)S[C@H]12` are -9.42% and “inactive”.
As for `COc1ccc(-c2cc(C(F)F)nn2-c2ccc(S(N)(=O)=O)cc2)cc1F`, the max response in assay [1] was 25.1%. Besides, in assay [2], the Potency result was “inactive”.
For the molecule `CCOCCn1c(N2CCCN(C)CC2)nc2ccccc21`, the max response in assay [1] is -5.27%. Besides, in assay [2], the Potency entry is “inactive”.
The matching figures for `Cc1cccc(C)c1NC(=O)c1ccccc1C(=O)O`: -7.1% and “inactive”.
In the same order, the values of `CN(C)CCOC(=O)C(c1ccccc1)C1(O)CCCC1` (stereo unspecified) are 1.53% and “inactive”.
In the same order, the values of `Cc1cccc(C)c1NC(=O)CN1CCCCCC1` are 3.55% and “inactive”.
On to `CCN1CCCC(OC(=O)C(c2ccccc2)c2ccccc2)C1` (stereo unspecified), for which, in assay [1], the max response is -3.97%. In assay [2], the Potency entry is “inactive”.
In the same order, the values of `CCC(CC)(CC(=O)Nc1cccc(/C=C/c2nc(C3CCC3)cs2)c1)C(=O)O` are 48.4% and “inactive”.
In the same order, the values of `Cl/C(=C\n1cncn1)c1ccc(Cl)cc1Cl` are -6.68% and “inactive”.
In the same order, the values of `CCCCNc1ccc(C(=O)OCCOCCOCCOCCOCCOCCOCCOCCOCCOC)cc1` are -1.52% and “inactive”.
With `CC(C)[C@@H]1CC[C@@H](C)CC1=O`, the max response in assay [1] is -7.98%. For the same molecule, the Potency result in assay [2] is “inactive”.
The matching figures for `Cc1ccc(S(=O)(=O)NC(=O)NC2CCCC2)cc1`: 3.98% and “inactive”.
In the same order, the values of `CN(C)CCOC(c1ccc(Cl)cc1)c1ccccn1` (stereo unspecified) are 1.88% and “inactive”.
In the same order, the values of `CCCCc1cc2ccccc2c(OCCN(C)C)n1` are -5.86% and “inactive”.
On to `C#C[C@]1(O)CC[C@H]2[C@@H]3CCc4cc(OC)ccc4[C@H]3CC[C@@]21C`, for which the max response in assay [1] is -2.6%. Further, in assay [2], the Potency result is “inactive”.
The matching figures for `Cc1cccc(C)c1NC(=O)CN1CCCC1`: 20.5% and “inactive”.
The matching figures for `CC1CCc2c(N3CCC(O)CC3)c(F)cc3c(=O)c(C(=O)O)cn1c23` (stereo unspecified): 21.4% and “inactive”.
Turning to `O=C(O)CCNC(=O)c1ccccc1`, the max response in assay [1] is 7.27%. Moreover, in assay [2], the Potency result was “inactive”.
Regarding `Cc1cc(-c2ccccc2)nnc1NCCN1CCOCC1`, the max response in assay [1] was -0.774% and -9.14%. In addition, the Potency entry in assay [2] is “inactive”.
Take `Cc1cc(NS(=O)(=O)c2ccc(N)cc2)nc(C)n1`: the max response in assay [1] is 18.7%. Also, in assay [2], the Potency entry is “inactive”.
In the same order, the values of `CCOC(=O)[C@H](CCc1ccccc1)N[C@@H](C)C(=O)N1[C@H](C(=O)O)C[C@@H]2CCC[C@@H]21` are -0.0266% and “inactive”.
In the same order, the values of `C#C[C@]1(O)CC[C@H]2[C@@H]3CCC4=CC(=O)CC[C@@H]4[C@H]3CC[C@@]21CC` are 6.28% and “inactive”.
The matching figures for `NCCNC(=O)c1ccc(Cl)cn1`: -2.71% and “inactive”.
As to `CC(C)Cn1cnc2c1c(=O)n(C)c(=O)n2C`, the max response in assay [1] was -4.05%. In addition, the Potency entry in assay [2] was “inactive”.
In the same order, the values of `O=S(=O)(O)c1ccc(O)cc1` are 19.1% and “inactive”.
The matching figures for `CCCCCCCCCCCCOCCOCCOCCOCCOCCOCCOCCOCCOCCO`: 14.7% and “inactive”.
